Experimental data reported in ChEMBL document CHEMBL4513146, “CO-ADD screening of Karazin Kharkiv National University (Ukraine) compounds”.
Entries with a potency or affinity are not part of this list.

Tests used:
[1] = system: Staphylococcus aureus; conditions: Concentration 32 ug.mL-1;; ASSAY_TEST Inhibition of Bacterial Growth; detection method Absorption (OD600); MEDIA CAMHB; plate type 384well; NBS; CORNING #3640; time 18 hr
[2] = system: Escherichia coli; conditions: Concentration 32 ug.mL-1;; ASSAY_TEST Inhibition of Bacterial Growth; detection method Absorption (OD600); MEDIA CAMHB; plate type 384well; NBS; CORNING #3640; time 18 hr

Row | SMILES | Inhibition [1] [%] | Inhibition [2] [%]
1 | O=C(Cn1nc2c(=O)n(-c3ccc(Br)cc3)ccn2c1=O)Nc1ccc(F)cc1F | 3.27 | -0.82
2 | CC(C)c1nnc2c(=O)n(CC(=O)Nc3ccc(Br)cc3F)c3ccccc3n12 | 7.11 | 1.53
3 | CCc1ccc(NC(=O)Cn2nc3ccc(SC(C)(C)C)nn3c2=O)cc1 | 4.76 | -1.87
4 | CCCCc1ccc(NC(=O)Cn2c(=O)c3nnc(C(C)C)n3c3ccccc32)cc1 | 13.14 | 1.92
5 | Cc1cc(C)cc(NC(=O)Cn2nc3c4cc(-c5ccc(Cl)cc5)nn4ccn3c2=O)c1 | 2.02 | 6.23
6 | Cc1ccc(-c2ccc3nn(Cc4cccc(Cl)c4)c(=O)n3n2)cc1C | 8.16 | -3.9
7 | COc1cccc(-c2nc(CSc3nc4ccccc4n4c(C(C)C)nnc34)c(C)o2)c1OC | 5.27 | -1.56
8 | CCOc1ccccc1NC(=O)Cn1nc2c3cc(-c4ccc(Cl)cc4)nn3ccn2c1=O | 6.48 | 1.3
9 | COc1cccc(Sc2nc3ccccc3n3c(=O)n(CC(=O)N4CCCc5ccccc54)nc23)c1 | -3.45 | -7.6
10 | CCC(Sc1nnc2c(=O)n(-c3ccc(C)c(C)c3)ccn12)C(=O)Nc1cc(OC)ccc1OC (stereo not given) | -17.77 | -11.35
11 | Cc1cccc(N(Cc2cccc(Cl)c2)S(=O)(=O)c2cccn3c(C)nnc23)c1 | 2.81 | -5.89
12 | O=S(=O)(c1cccn2cnnc12)N(Cc1cccc(Cl)c1)c1cc(F)cc(F)c1 | 17.81 | -3.49
13 | COc1ccc(NC(=O)Cn2nc3c(N4CC(C)CC(C)C4)nccn3c2=O)c(OC)c1 (stereo not given) | 18.35 | 1.24
14 | Cc1ccc(Sc2nccn3c(=O)n(CC(=O)Nc4ccc(Br)cc4)nc23)c(C)c1 | -1.98 | -4.39
15 | CCOc1ccc(-n2ccn3c(SCC(=O)Nc4cc(Cl)ccc4OC)nnc3c2=O)cc1 | 6.02 | 1.04
16 | Cc1cccc(N(C)C(=O)Cn2nc3cc(C)nc(Nc4ccc(C)c(F)c4)n3c2=O)c1 | -15.22 | 0.9
17 | Cc1cc2nn(CC(=O)NCc3ccccc3)c(=O)n2c(-c2ccc(C(F)(F)F)cc2)n1 | 13.36 | -8.01
18 | Cc1ccc(NC(=O)c2ccc3nnc(SCC(=O)Nc4ccc(Br)cc4)n3c2)cc1 | -2.55 | -1.72
19 | CN(C)c1nc2ccccc2n2c(=O)n(CC(=O)Nc3ccc4c(c3)OCO4)nc12 | 1.33 | 1.96
20 | CSc1cccc(NC(=O)Cn2nc3c(N4CCCC4)nccn3c2=O)c1 | -20.72 | -10.95
21 | CCc1ccc(N(Cc2cccc(Cl)c2)S(=O)(=O)c2cccn3c(C)nnc23)cc1 | 10.13 | -1.93
22 | Cc1cc2nn(CC(=O)N3CCCc4ccccc43)c(=O)n2c(Nc2ccc(F)cc2)n1 | 6.5 | -0.15
23 | Cc1ccc(NC(=O)Cn2nc3c(Sc4ccccc4)nccn3c2=O)c(Br)c1 | -10.94 | -14.81
24 | O=C(Cn1nc2c3cc(-c4ccc(F)cc4)nn3ccn2c1=O)Nc1ccc2c(c1)OCCO2 | 10.64 | 1.96

Row | SMILES | Inhibition [1] [%] | Inhibition [2] [%]
25 | COc1ccc(NC(=O)c2ccc3nn(CC(=O)Nc4cccc(SC)c4)c(=O)n3c2)cc1 | -4.7 | -9.26
26 | Cc1cc(C)c(NC(=O)Cn2nc3c(Sc4ccccc4)nccn3c2=O)c(C)c1 | 5.4 | -7.73
27 | Cc1ccccc1CN(c1ccc(C(C)C)cc1)S(=O)(=O)c1cccn2c(C)nnc12 | 9.54 | -1.18
28 | N#CCn1nc2n(CCC(=O)NC3CCCCC3)c(=O)c3ccccc3n2c1=O | 8.56 | 0.43
29 | O=C(Cn1nc2nc(Nc3ccc(F)cc3)ccn2c1=O)N1CCCc2ccccc21 | 5.55 | -6.76
30 | CCc1ccc(N(Cc2ccc(C)cc2)S(=O)(=O)c2cccn3cnnc23)cc1 | 18.47 | 2.14
31 | Cc1ccc(Nc2cc(C)n3c(=O)n(CCOc4ccc(F)cc4)nc3n2)cc1 | 8.99 | -0.82
32 | CSc1cccc(NC(=O)Cn2nc3ccc(SC4CCCCC4)nn3c2=O)c1 | -9.19 | -2.76
33 | CCc1nnc2c(S(=O)(=O)N(Cc3ccc(F)cc3)c3cccc(Cl)c3)cccn12 | 8.4 | -8.07
34 | CCCN(C)c1nccn2c(=O)n(CC(=O)Nc3cccc(Br)c3)nc12 | 10.78 | -4.19
35 | COc1ccccc1Cn1c(=O)c2sccc2n2c(=O)n(Cc3c(F)cccc3Cl)nc12 | 3.95 | 0.18
36 | Cc1ccc(Sc2ccc3nn(CC(=O)Nc4ccc(F)c(Cl)c4)c(=O)n3n2)cc1 | 7.06 | 0.26
37 | COc1ccc(Cl)cc1NC(=O)CSc1nc2ccccc2n2cnnc12 | 12.82 | 5.77
38 | CC(C)c1nnc2c(SCC(=O)Nc3cccc(Br)c3)nc3ccccc3n12 | 4.41 | -8.3
39 | Cc1cccc(Oc2nc3ccccc3n3c(=O)n(CC(=O)Nc4cccc(C#N)c4)nc23)c1C | -4.2 | -5.56
40 | Cc1ccc(-c2cc3c4nn(CC(=O)N5CCN(c6ccccc6F)CC5)c(=O)n4ccn3n2)cc1C | 8.03 | 4.31
41 | CCc1ccc(N(Cc2ccccc2C)S(=O)(=O)c2cccn3c(CC)nnc23)cc1 | 11.1 | -3.02
42 | COc1cccc(-n2ccn3c(SCc4ccccc4C)nnc3c2=O)c1 | 11 | -3.45
43 | Cc1ccc(NC(=O)Cn2nc3c(N4CC(C)CC(C)C4)nccn3c2=O)c(F)c1 (stereo not given) | 10.72 | 1.48
44 | Cc1nnc2c(=O)n(CC(=O)Nc3cccc(Cl)c3)c3ccccc3n12 | 13.08 | 5.41
45 | Cc1cccc(C)c1NC(=O)CSc1nnc2c3cc(-c4ccccc4)nn3ccn12 | -21.6 | -21.37
46 | C=Cc1ccc(CN(c2cccc(Cl)c2)S(=O)(=O)c2cccn3c(C)nnc23)cc1 | -18.32 | -14.37
47 | CCCCOc1ccc(-c2cc3c4nnc(SCC(=O)Nc5cccc(C#N)c5)n4ccn3n2)cc1 | -7.95 | -7.05
48 | O=C(CSc1nnc2c(=O)n(-c3ccccc3)ccn12)Nc1ccc(F)cc1F | -3.92 | -2.13

Row | SMILES | Inhibition [1] [%] | Inhibition [2] [%]
49 | COc1cccc(Oc2nccn3c(=O)n(CC(=O)Nc4cccc(Br)c4)nc23)c1 | 9.05 | -6.35
50 | CCCN(C)c1nccn2c(=O)n(CC(=O)Nc3ccc(F)cc3)nc12 | 13.38 | -2.86
51 | Cc1nnc2ccc(S(=O)(=O)N(Cc3ccccc3)c3cccc(F)c3)cn12 | 2.5 | -6.96
52 | COC(=O)c1ccc(NC(=O)Cn2nc3ccc(S(=O)(=O)C4CCCCC4)nn3c2=O)cc1 | 8.6 | -7.53
53 | O=c1c2nn(Cc3ccc([N+](=O)[O-])cc3)c(=O)n2ccn1-c1ccccc1 | 12.75 | -1.5
54 | Cc1ccc(Oc2nccn3c(=O)n(CC(=O)Nc4ccccc4F)nc23)cc1 | 4.19 | -1.2
55 | O=C(Cn1nc2ccc(Sc3cccc(F)c3)nn2c1=O)NCc1ccc(Cl)cc1 | 1.01 | 1.23
56 | COc1cccc(CNC(=O)CSc2nnc3c4cc(-c5ccc(C)cc5)nn4ccn23)c1 | -18.93 | -18.15
57 | CC(C)c1ccc(Cn2c(=O)c3sccc3n3c(SCc4cccc(C(F)(F)F)c4)nnc23)cc1 | 11.56 | 1.07
58 | COc1ccc(-c2cc3c4nnc(SCC(=O)Nc5cccc(C#N)c5)n4ccn3n2)cc1 | 1.06 | -0.96
59 | O=c1c2sccc2n2c(=O)n(Cc3ccc(Cl)cc3)nc2n1Cc1cccs1 | -8.27 | -9.25
60 | CCOC(=O)c1ccc(NC(=O)Cn2nc3ccc(Sc4ccccc4)nn3c2=O)cc1 | 9.67 | -3.7
61 | Cc1cccc(Sc2nccn3c(=O)n(CC(=O)N4CCN(c5ccccc5)CC4)nc23)c1 | 12.14 | -10.39
62 | CCOc1ccc(N(Cc2ccc(F)cc2)S(=O)(=O)c2ccc3nncn3c2)cc1 | -10.69 | -16.83
63 | CCc1nnc2c(SCC(=O)Nc3ccc(Br)cc3)nc3ccccc3n12 | -16.96 | 0.98
64 | CSc1cccc(NC(=O)Cn2nc3ccc(C(=O)NCc4ccccc4)cn3c2=O)c1 | 5.85 | -2.4
65 | O=C(Cn1nc2ccc(-c3ccc(Cl)cc3)nn2c1=O)N1CCN(c2ccccc2)CC1 | -1.88 | -5.05
66 | Cc1ccc(-c2ccc3nn(CC(=O)Nc4ccc(Cl)c(C(F)(F)F)c4)c(=O)n3n2)cc1C | -0.53 | -10.28
67 | COC(=O)c1cccc(NC(=O)Cn2nc3c(SCc4ccc(Cl)cc4)nccn3c2=O)c1 | 6.19 | -8.47
68 | COc1ccc(-n2ccn3c(-c4cccc([N+](=O)[O-])c4)nnc3c2=O)cc1 | 3.65 | -6.72
69 | Cc1nnc2ccc(S(=O)(=O)N(Cc3ccccc3F)c3ccc(F)c(F)c3)cn12 | 3.86 | -6.57
70 | CC(C)c1nnc2c(SCC(=O)Nc3ccc(Br)cc3)nc3ccccc3n12 | 1.25 | 1.75
